Compound activity deposited in PubChem BioAssay by National Center for Advancing Translational Sciences (NCATS).
An excerpt weighted towards active compounds, which were near 0.75% of everything screened.
TCR activator – Activators of T cell receptors: qHTS campaign; primary human leukocytes, anti-CD3, IL-2 HTRF, 48 h; Potency, µM (doses to about 9.22 µM), most hits filed as activators; 330,000 tested, under 10 active; AID 504894, 2011
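Primary human leukocytes receive a-CD3 beads and test compound and are incubated 48 hr. Secreted IL-2 is then assayed by HTRF, measuring 665nm acceptor emission after 320nm excitation of the europium donor.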
PKM2 act – qHTS Assay for Activators of Human Muscle isoform 2 Pyruvate Kinase; Pyruvate kinase PKM (Homo sapiens), P14618; purified PKM2, Kinase-Glo ATP luminescence, activation; response scale: 0% is enzyme alone, no compound; Potency, µM (series often up to 57.5 µM), hits mostly activators; 0.34% of 260,000 active; AID 1631, 2009; also: nearly all actives have a fitted effect of over 55% in size
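Kinase-Glo luminescence reports ATP generated from ADP (0.1 mM) and PEP (0.5 mM) by purified hPK-M2 after 1 h at room temperature, pH 7.2 imidazole buffer; intermediate enzyme activity allows detecting inhibitors and activators.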
TSHR antagonist – Antagonists of the Thyroid Stimulating Hormone Receptor: HTS campaign | TSHR-expressing cells, TSH-stimulated cAMP HTRF, 2 h; active compounds read low | AID 504810, 2011 | 0.2% of 330,000 active | activity change, negative = inhibition, % at 11.5 µM;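 active = activity change below a set negative limit, meaning inhibition stronger than a set level, cut at about -70% in these data; inconclusive = activity change between two set negative limits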
Target sequence (P16473 whole entry, looked up): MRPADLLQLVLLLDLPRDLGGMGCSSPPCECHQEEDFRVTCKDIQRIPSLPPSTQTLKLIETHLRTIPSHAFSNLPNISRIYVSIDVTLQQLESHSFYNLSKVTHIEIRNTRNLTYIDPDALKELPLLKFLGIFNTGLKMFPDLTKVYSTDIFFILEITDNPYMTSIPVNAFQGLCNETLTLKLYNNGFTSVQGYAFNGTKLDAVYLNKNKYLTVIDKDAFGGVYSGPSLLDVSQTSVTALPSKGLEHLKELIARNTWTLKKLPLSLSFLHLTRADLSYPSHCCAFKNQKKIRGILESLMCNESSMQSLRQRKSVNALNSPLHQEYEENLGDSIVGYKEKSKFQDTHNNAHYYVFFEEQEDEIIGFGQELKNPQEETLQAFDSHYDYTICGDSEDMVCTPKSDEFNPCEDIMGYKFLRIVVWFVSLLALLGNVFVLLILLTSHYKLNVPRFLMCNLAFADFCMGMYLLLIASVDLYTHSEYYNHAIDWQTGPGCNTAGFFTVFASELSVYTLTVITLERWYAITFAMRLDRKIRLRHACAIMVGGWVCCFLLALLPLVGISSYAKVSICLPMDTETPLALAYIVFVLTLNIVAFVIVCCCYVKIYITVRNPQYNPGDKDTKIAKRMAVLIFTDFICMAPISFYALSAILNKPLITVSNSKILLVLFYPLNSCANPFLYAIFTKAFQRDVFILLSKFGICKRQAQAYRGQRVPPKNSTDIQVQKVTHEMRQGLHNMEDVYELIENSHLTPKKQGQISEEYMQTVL
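Read-out is FRET at 665 nm (cryptate excitation 337 nm) from a cryptate-tagged anti-cAMP antibody, competed by cell cAMP against cAMP-d2. Compounds are tested on freshly harvested TSHR cells challenged with 4nM TSH (EC80) for 2 hours at 37 deg C.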
uPA surface inh – qHTS for Inhibitors of Cell Surface uPA Generation; cell surface uPA generation assay, qHTS; 0.31% of 330,000 active; AID 540303, 2011; Potency, µM (titrated, usually from 38.3 µM), actives largely listed as inhibitors; active = well fitted inhibition curve with a large enough effect; inconclusive = small, poorly fitted or top-dose-only effect; inactive = no such curve, though single readings can be large or run the other way; tested in mouse RAW 264.7 cells; also: nearly all actives have a fitted effect of over 55% in size
Large screens that a line does not name were inactive; ! = not active in a repeat. Unless noted, calls follow the shape of the dose curve; as a rule, active = well fitted curve in the direction sought with a large enough effect; inconclusive = small, poorly fitted or top-dose-only effect, or another doubt; inactive = no such curve, though single readings can be large; an effect the other way counts as inactive or inconclusive.

Cc1ccc(S(=O)(=O)CCC(=O)c2ccc(F)cc2)cc1	none
COc1ccc(NC(=O)COC(=O)c2cc(Cl)ccc2O)cc1S(=O)(=O)N1CCCCC1	none (no result: PKM2 act)
O=C(NCc1cccnc1)c1cccc(NS(=O)(=O)c2ccc(Br)cc2)c1	none (no result: PKM2 act)
CC#CCN1c2ccccc2[C@]23C[C@@H](C(=O)OC)N(C(=O)c4cc(C)oc4C)C2=NC(C(=O)OC)=C(C(=O)OC)[C@H]13	uPA surface inh inconclusive
Cc1cc(Br)c(OCc2ccc(C(=O)N/N=C/c3ccc[nH]3)cc2)c(Br)c1	uPA surface inh 0.178µM (no result: PKM2 act)
COCc1cc(=O)[nH]c(Cc2c(Cl)cccc2Cl)n1	none (no result: PKM2 act)
Cc1ccc(S(=O)(=O)N2[C@@H](c3ccccc3)C(C(=O)O)=CC[C@H]2c2ccc(Cl)c(Cl)c2)cc1	none (no result: PKM2 act)
CCOC(=O)c1c(-c2ccc(C)o2)csc1NC(=O)CN1CCC(C(N)=O)CC1	PKM2 act 20µM
Cc1onc(C(=O)N2CCN(C(c3ccccc3)c3ccccc3)CC2)c1[N+](=O)[O-]	uPA surface inh 10µM
Cc1ccc(-c2nnc(SCC(=O)NC3CCCC3)n2C)cc1	TSHR antagonist -93.8 (no result: PKM2 act)
CCCCc1nc2c(c3c1C[C@H](C)OC3)CN(C(=O)Nc1ccc(OC)cc1)CC2	none (no result: TCR activator, TSHR antagonist, uPA surface inh)
COc1ccc(C(=O)/C(C#N)=N/Nc2ccc([N+](=O)[O-])cc2)cc1	uPA surface inh 1µM
Clc1ccc(Cn2ncc3c(N4CCCC4)ncnc32)cc1	none
CS(=O)(=O)N1CCN(C(=O)c2ccc3c(c2)OCCO3)CC1	none
c1ccc(-c2cnc(-c3ccccn3)nn2)cc1	uPA surface inh 6.3µM (no result: PKM2 act, TSHR antagonist)
CCOC(=O)c1c(-c2ccc(C)o2)csc1NC(=O)CN1CCCCC1	none
Cc1cc(NC(=O)CSc2nc3cc(Cl)ccc3o2)no1	none (no result: PKM2 act)
Cc1ccnc(NC(=O)c2cc3ccccc3o2)c1	uPA surface inh 2µM (no result: PKM2 act)
Cc1ccc(C(=O)NCC(C)(C)N2CCOCC2)s1	none
O=C(CCC(=O)Nc1ccc(Cl)cc1)N/N=C/c1ccc2c(c1)OCO2	TSHR antagonist -71.9
COc1ccc(Cc2nnc(N/N=C/c3ccc(O)cc3O)[nH]c2=O)cc1OC	none
Cn1c(=O)oc2cc(S(=O)(=O)Nc3cccc(F)c3)ccc21	PKM2 act 13µM
CC(C)(C)c1cc(CCC(=O)NCCc2ccccn2)cc(C(C)(C)C)c1O	none
O=C(CCc1nc(-c2ccccc2F)no1)Nc1ccc(Oc2ccccc2)cc1	TSHR antagonist -73
COc1cccc(OC)c1C(=O)Nc1ccc2c(c1)N(S(=O)(=O)c1cccs1)CCC2	TSHR antagonist -112
CC1(C)CC(C(=O)Nc2ccccc2)C(=O)O1 (stereo not drawn)	none (no result: PKM2 act, TSHR antagonist)
COc1ccc(N2Cc3ccccc3C2=O)cc1	none (no result: TCR activator)
CCO[C@@H]1OC(C(=O)NCc2nc3ccccc3[nH]2)=C[C@H](C(C)(C)C)[C@H]1CCCO	uPA surface inh inconclusive (no result: PKM2 act, TSHR antagonist)
COc1ccc(-c2cc(=O)c3c(O)c(OC)c(OC)c(OC)c3o2)cc1	none (no result: PKM2 act, TSHR antagonist)
CC(=O)N1c2ccc(S(=O)(=O)N(C)CC(=O)Nc3ccccc3C)cc2CC1C (stereo not drawn)	none (no result: PKM2 act)
O=C(NCCCn1ccnc1)c1ccc(C(F)(F)F)cc1	none (no result: PKM2 act)
COc1ccccc1NC(=O)C1=C(C)NC(=O)NC1c1ccccc1[N+](=O)[O-] (stereo not drawn)	PKM2 act 25µM
O=C1NC(=O)c2cc(Br)cc3cccc1c23	none
CCN1C(=O)c2cccc3c(S(=O)(=O)NC(Cc4ccccc4)C(=O)O)ccc1c23 (stereo not drawn)	none
CCN(CC)S(=O)(=O)c1ccc(N2CCOCC2)c(NC(=O)c2cccc3c(=O)c(C)c(-c4ccccc4)oc23)c1	uPA surface inh 4.5µM (no result: PKM2 act, TSHR antagonist)
CCOc1ccc(N/C(N)=N/c2nc(CSc3nnnn3-c3ccccc3)cc(=O)[nH]2)cc1	none
O=C(CCC(=O)Nc1ccccc1)N/N=C/c1ccc2c(c1)OCO2	none
O=C(Cc1ccc2c(c1)OCCO2)N1CCN(S(=O)(=O)c2cccc(Cl)c2Cl)CC1	PKM2 act 2.82µM
C[C@]1(O)CC(=O)C=C[C@H]1Nc1ccccc1	uPA surface inh 8.91µM (no result: PKM2 act, TSHR antagonist)
CCN1CCN(Cc2ccc(NC(=O)c3ccc(C)c(NC(=O)c4cc(-c5ccc(Br)cc5)n[nH]4)c3)cc2C(F)(F)F)CC1	uPA surface inh 13µM
CC(OC(=O)CNC(=O)c1ccc2ccccc2c1)C(=O)NC1CCCCC1C (stereo not drawn)	none
Cc1cc(N2C(=O)C=CC2=O)c([N+](=O)[O-])cc1C	PKM2 act 5.6µM
O=[N+]([O-])c1ccc(Nc2ccccc2)c2nonc12	none (no result: PKM2 act)
CCCCNC(=O)c1cccc(S(=O)(=O)N2CC3(C)CC2CC(C)(C)C3)c1 (stereo not drawn)	uPA surface inh 2.2µM (no result: PKM2 act)
CCNC(=S)N(CCO)Cc1cc2cc3c(cc2[nH]c1=O)OCO3	none
Cc1sc2nc(CN3CCN(c4ccc(O)cc4)CC3)[nH]c(=O)c2c1C	PKM2 act 1.3µM
O=C(Nc1ccon1)c1ccc(OC2CCCC2)cc1	uPA surface inh 10µM
Nc1nc2ccccc2n1C(=O)c1ccc(F)cc1	none
O=S(=O)(c1ccc2c(c1)OCCO2)N1CCN(S(=O)(=O)c2c(F)cc(F)cc2F)CC1	none (no result: PKM2 act)
CC1CCc2c(sc(NC(=O)/C=C/c3cccs3)c2C(=O)O)C1 (stereo not drawn)	uPA surface inh 10µM
CCN1CCN(Cc2ccc(NC(=O)c3ccc(C)c(NC(=O)c4nccn4C)c3)cc2C(F)(F)F)CC1	none
COc1ccc2sc(-c3ccc(S(C)(=O)=O)cc3)c(C#CCO)c2c1	TSHR antagonist -77.6 (no result: PKM2 act)
CCO[C@@H]1OC(C(=O)NCc2nc3ccccc3[nH]2)=C[C@H](C2CC2)[C@H]1CCCO	uPA surface inh 4.47µM
Cc1cc(N2CCN(S(=O)(=O)c3ccc4c(c3)OCCO4)CC2)n2ncnc2n1	PKM2 act 25.1µM (no result: TSHR antagonist, uPA surface inh)
COc1ccc(-n2nc([N+](=O)[O-])c(=NCCc3ccccc3)n2O)cc1	uPA surface inh 10µM
COc1ccc(OC)c2sc(NC(=O)CCS(=O)(=O)c3ccccc3)nc12	uPA surface inh 7.08µM (no result: PKM2 act, TSHR antagonist)
CC(c1nc2ccccc2c(=O)[nH]1)N1CCCN(S(=O)(=O)c2ccc(F)cc2)CC1 (stereo not drawn)	none (no result: TCR activator, PKM2 act)
Cc1ccc(S(=O)(=O)N2[C@@H](c3ccccc3F)C(C(=O)O)=CC[C@H]2c2ccc(Cl)c(Cl)c2)cc1	TSHR antagonist -92 (no result: PKM2 act)
O=C(NNC(=O)c1cc(-c2ccncc2)nc2ccccc12)c1ccccc1O	none (no result: PKM2 act)
CCc1nnc(NC(=O)CSc2nc(C)c3c(c2C#N)CCCC3)s1	PKM2 act 10µM (no result: uPA surface inh)
CCOc1cc(CNc2ccc(N3CCCCC3)cc2)cc(Br)c1OCC(=O)NC(C)(C)C	none
Clc1ccc(CSc2nc3ccncc3[nH]2)cc1	uPA surface inh 0.447µM
Cc1cccc(C)c1Nc1c(-c2ccccn2)nc2ccccn12	uPA surface inh 4.5µM
COc1ccc(Cl)cc1NC(=O)Nc1ccccc1C(N)=O	uPA surface inh 3.16µM
Cc1cccc(NS(=O)(=O)c2ccc(C(=O)NCC(c3ccco3)N3CCCCC3)cc2)c1C (stereo not drawn)	none (no result: PKM2 act)
